Most compounds without a hit are left out; they make up all but 11% or so of the library.
12-hLO inh: 12-hLO (ALOX12) enzyme inhibition; AID 1452; purified 12-hLO, xylenol orange hydroperoxide absorbance; Potency, µM (doses to about 57.1 µM), for the others: at the highest dose activity change, negative = inhibition, actives largely listed as inhibitors; P18054; actives 0.12% (n = 150,000); also: potency is read from the fitted curve at half-maximal effect; nearly all actives have a fitted effect of over 55% in size
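Xylenol orange chromogenic assay: hydroperoxide from 12hLO oxidises Fe(II), giving red-shifted Fe(III)-XO absorbance. Conditions: 150 nM enzyme, 40 uM arachidonic acid, 25 mM Hepes pH 7.0, 0.01% Triton X-100, 30 min, room temperature.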
IMPase Li inh: cell-permeable IMPase inhibitors with lithium potentiation; CHO-M1 cells, IP1 TR-FRET (IP-One), carbachol + lithium; Potency, µM (top dose mostly 59.4 µM), without a hit: top-dose activity, negative = IMPase inhibition, hits mostly inhibitors; actives 0.35% (n = 210,000);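 also: IP1 builds up when IMPase is blocked and the TR-FRET signal falls; potency is read from the fitted curve at half-maximal effect; plate controls were basal vehicle for no effect and high inhibitor control for full effect; nearly all actives have a fitted effect of over 50% in size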
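Steps: plate 2000 CHO-M1 cells per well and culture 16–30 h; add compound and lithium; incubate 30 min, 37C; add d2-IP1 tracer and Eu cryptate anti-IP1 antibody in lysis buffer; read after 10 min at room temperature.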
IMPase cell inh: IMPase inhibition in cells. CHO-M1 cells, IP1 accumulation, HTRF TR-FRET ratio. inhibition (IP1 accumulation), % at 46.1 µM. 120,000 tested, under 10 active; active = well fitted curve in the direction sought with a large enough effect in the signal ratio, not every such curve was filed as active; inconclusive = small, poorly fitted or top-dose-only effect, or a change in a side signal; inactive = no such curve, though single readings can be large or run the other way; the % refers to the signal ratio;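 also: cells stimulated with carbachol in lithium chloride buffer; plate controls were DMSO basal wells for no effect and reference inhibitor wells for full effect; higher means more IMPase inhibition seen as more IP1 and lower FRET ratio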
Target sequence (P97697 whole entry, looked up): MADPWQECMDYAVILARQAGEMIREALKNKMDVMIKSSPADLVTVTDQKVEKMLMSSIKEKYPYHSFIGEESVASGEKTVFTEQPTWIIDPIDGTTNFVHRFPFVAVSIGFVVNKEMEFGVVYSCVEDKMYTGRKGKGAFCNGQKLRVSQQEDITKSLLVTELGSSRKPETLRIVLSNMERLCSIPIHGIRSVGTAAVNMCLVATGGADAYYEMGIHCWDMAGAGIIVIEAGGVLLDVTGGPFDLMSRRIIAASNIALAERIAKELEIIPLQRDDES
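CHO-M1, 2000 cells/well, cultured 16–30 h; cpd up to 46 uM; carbachol (50 uM solution, stimulation buffer w/ 50 mM LiCl, pH 7.4), 30 min 37C; IP-One TR-FRET, 10 min RT; Ex 320/Em 665, 620; Hill-fit AC50.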
ALDH1A1 block: inhibitors of human aldehyde dehydrogenase 1A1 | P00352 | Purified ALDH1A1, NADH fluorescence, propionaldehyde substrate | Potency, µM (series often up to 75.3 µM), for the others: at the top dose activity, negative = inhibition, actives largely listed as inhibitors | actives 7.3% (n = 220,000) | AID 1030; active = well fitted inhibition curve with a large enough effect, not every such curve was filed as active; inconclusive = small, poorly fitted or top-dose-only effect, or another doubt; inactive = no such curve, though single readings can be large or run the other way;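 also: potency is read from the fitted curve at half-maximal effect; plate controls were no enzyme wells and a reference inhibitor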
PNC assembly inh: inhibitors of perinucleolar compartment assembly; activity change (PNC), negative = inhibition, % at 10 µM; AID 2417; PC3M PTB-GFP, PNC prevalence imaging, 16 h; active compounds read low; actives 3.1% (n = 140,000);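 active = readout at or below -70, meaning at least 70% loss of cells showing the perinucleolar compartment, a nuclear body marking cancer cells; inconclusive = readout between -30 and a set limit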;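 also: plate controls were DMSO wells for no effect and camptothecin positive control wells for full effect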
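Compounds are pinned in duplicate onto adhered PC3M cells stably expressing GFP-tagged PTB and incubated 16 h at 37 C. Cells are then fixed, nuclei stained with Hoechst, and PNC-positive cells counted.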
HPGD block: HPGD (human) dehydrogenase inhibition. P15428. purified HPGD, NADH fluorescence kinetic, PGE2 substrate. actives 4.3% (n = 150,000). Potency, µM, without a hit: at the highest dose activity change, negative = inhibition, usual class: inhibitors; active = well fitted inhibition curve with a large enough effect, not every such curve was filed as active; inconclusive = small, poorly fitted or top-dose-only effect, or another doubt; inactive = no such curve, though single readings can be large or run the other way; also: potency is read from the fitted curve at half-maximal effect
Target sequence (P15428 whole entry, looked up): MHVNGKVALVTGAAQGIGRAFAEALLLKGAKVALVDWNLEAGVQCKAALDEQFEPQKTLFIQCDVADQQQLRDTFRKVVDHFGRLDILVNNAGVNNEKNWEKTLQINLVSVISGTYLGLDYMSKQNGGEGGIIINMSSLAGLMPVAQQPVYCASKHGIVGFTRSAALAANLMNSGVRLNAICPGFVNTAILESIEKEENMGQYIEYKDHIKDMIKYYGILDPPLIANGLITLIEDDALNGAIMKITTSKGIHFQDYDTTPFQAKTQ
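NADH formation kinetics: reaction with 30 uM PGE2 and 1 mM NAD+ (final), 20 nM enzyme, Tris-HCl pH 8 with Tween 20, after 15 min compound preincubation at room temperature. Fluorescence change, last versus first of five reads.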
An asterisk follows results filed as active; ? = inconclusive; . = no result given; [ ] = dose if it differs, or a comment. Unless noted, calls follow the shape of the dose curve; as a rule, active = well fitted curve in the direction sought with a large enough effect; inconclusive = small, poorly fitted or top-dose-only effect, or another doubt; inactive = no such curve, though single readings can be large; an effect the other way counts as inactive or inconclusive. Unless noted, % is scaled to controls: 0 for no effect and ±100 for the full control effect.

SMILES	12-hLO inh	IMPase Li inh	IMPase cell inh	ALDH1A1 block	PNC assembly inh	HPGD block
O=C(N/N=C1\CC2CC=CC12)c1ccccc1Cl (centres undefined)	.	3%	.	-6%	.	.
COc1cccc(C2=NOC(C(=O)N3CCc4ccccc4C3)C2)c1 (centres undefined)	-1%	13%	2	-3%	?	-27%
Cc1n[nH]c(=S)n1/N=C/c1cccc(OCc2ccccc2)c1	.	9%	.	-9%	.	.
COc1cc(C(=O)NNC(=S)NCc2ccco2)cc(OC)c1OC	.	1%	.	-4%	.	.
Cc1nc(NCCNC(=O)c2ccco2)c2c(C)c(C)sc2n1	-2%	23%[38.3 µM]	1	14µM*	14	-17%
Cn1c(=O)c2c(nc(CN3CCN(C(=O)c4ccco4)CC3)n2Cc2ccccc2F)n(C)c1=O	9%	7%[38.3 µM]	4	13µM*	31	-8%
CCN(CCO)C1CC(=O)N(c2ccccc2C)C1=O (centres undefined)	2%	19%[38.3 µM]	-6	3.5µM*	?	-23%
CCN(CC)S(=O)(=O)c1ccc(Cl)c(NC(=O)COC(=O)c2ccc(O)cc2)c1	.	25%	.	16µM*	.	.
O=C(Nc1ccc(O)c(C(=O)O)c1)c1ccc2c(c1)C(=O)N(CC1CCCO1)C2=O (centres undefined)	-3%	-1%[38.3 µM]	2	10µM*	-1	-27%
CCCC(=O)Nc1ccc(Oc2ccc(NC(=O)CCC)cc2)cc1	1%	-5%	0	2%	-100*	-9%
O=C(CCSCc1cccc(Cl)c1)NCCc1ccccc1	-7%	7%	10	?	29	8.9µM*
CC(C)c1cc(C(=O)Nc2sc3c(c2C#N)CCC3)no1	-13%	8%[38.3 µM]	8	18µM*	7	?
O=C(Nc1ccc(C(=O)N2CCOCC2)cc1)Nc1cccc(Cl)c1	-2%	1%	.	22%	116	28µM*
COc1ccc(CCN(C)CCC[C@@](C#N)(c2cc(OC)c(OC)c(OC)c2)C(C)C)cc1OC	-3%	.	9	.	.	.
COc1ccc(N/N=C(C)/C(=N/O)C(=O)Nc2ccccc2)cc1	.	-2%	.	14µM*	.	.
O=C(CCl)Oc1ccc2occ(C(=O)c3cccs3)c2c1	1%	27%[38.3 µM]	-7	0.79µM*	18	-21%
O=C1CC(c2ccco2)CC(O)=C1C=NCCN1CCNCC1 (centres undefined)	-5%	33%[38.3 µM]	0	13µM*	-30	-17%
COc1ccccc1/C=C1\SC(=O)N(CCC(=O)NNC(=O)c2ccccc2Cl)C1=O	0%	7%	-5	?	-93*	48%
O=C(O)c1ccc(Br)cn1	.	5%	.	?	.	.
Cc1ccc(NC(NC(=O)Cc2ccccc2)C(Cl)(Cl)Cl)cc1 (centres undefined)	-2%	18%	-2	-8%	-111*	-17%
CCOc1ccc(S(=O)(=O)Nc2ccccn2)c2ccccc12	-4%	?	1	?	89	?
O=C(CC1COc2ccccc2O1)NCCc1ccccc1 (centres undefined)	-7%	-17%[38.3 µM]	1	-15%	50	7.1µM*
Cc1ccc(S(=O)(=O)N(C)C)cc1NC(=O)COC(=O)c1ccc(Cl)cc1	.	3%	.	-10%	.	.
COc1ccc(C2CC(c3ccccc3)n3nnnc3N2)cc1 (centres undefined)	2%	1%[38.3 µM]	-1	?	-111*	-7%
CC(C)C[C@@H](CC(=O)N[C@@H](CCCN)CC(=O)N[C@@H]1CCNC[C@H]1C(=O)N[C@H](CC(=O)N[C@@H](CCC(=O)O)CC(=O)O)Cc1ccccc1)NC(=O)[C@@H]1CNCC[C@H]1N	-3%	12%	.	-7%	.	-5%
CC(=O)Nc1cccc(-c2nc3ccc(NC(C)=O)cc3[nH]2)c1	2%	1%[38.3 µM]	-12	?	1	?
O=C(O)c1ccccc1C(=O)NCC(O)c1ccccc1 (centres undefined)	.	.	.	-5%	.	.
COc1ccc(-c2nc3cnc(Nc4cccc(OC)c4)nc3n(Cc3cccs3)c2=O)cc1	.	0%	.	?	.	.

Bioassay records: PubChem BioAssay, National Center for Advancing Translational Sciences (NCATS)
